The list is not random: actives were taken first. Their share in the collection is about 5.2%.
PLK1 PBD inh = qHTS for Inhibitors of PLK1-PDB (polo-like kinase 1 - polo-box domain): Primary Screen | Serine/threonine-protein kinase PLK1 (Homo sapiens), P53350 | Plk1 PBD binding of FITC phosphopeptide, fluorescence polarization | Potency, µM, for the others: max response, negative = inhibition, actives largely listed as inhibitors | 2.8% of 360,000 active | AID 720504, 2013; note: potency is the fitted concentration of half-maximal effect; series mostly up to about 57 µM; % is set by controls: 0 for no effect and ±100 for the full control effect; nearly all actives have a fitted effect of over 65% in size
mIDH1 inhibitor = qHTS for Inhibitors of mutant isocitrate dehydrogenase 1 (IDH1): qHTS. 0.093% of 390,000 active. Potency, µM (series often up to 76.6 µM), for inactives: top-dose activity change, negative = inhibition, most hits filed as inhibitors. AID 602179, 2012. Isocitrate dehydrogenase [NADP] cytoplasmic (Homo sapiens), O75874. IDH1-R132H enzyme, NADPH consumption, diaphorase/resazurin fluorescence; note: potency is the fitted concentration of half-maximal effect; % is set by controls: 0 for no effect and ±100 for the full control effect; nearly all actives have a fitted effect of over 65% in size
Target sequence (O75874 whole entry R132H, stated change not applied): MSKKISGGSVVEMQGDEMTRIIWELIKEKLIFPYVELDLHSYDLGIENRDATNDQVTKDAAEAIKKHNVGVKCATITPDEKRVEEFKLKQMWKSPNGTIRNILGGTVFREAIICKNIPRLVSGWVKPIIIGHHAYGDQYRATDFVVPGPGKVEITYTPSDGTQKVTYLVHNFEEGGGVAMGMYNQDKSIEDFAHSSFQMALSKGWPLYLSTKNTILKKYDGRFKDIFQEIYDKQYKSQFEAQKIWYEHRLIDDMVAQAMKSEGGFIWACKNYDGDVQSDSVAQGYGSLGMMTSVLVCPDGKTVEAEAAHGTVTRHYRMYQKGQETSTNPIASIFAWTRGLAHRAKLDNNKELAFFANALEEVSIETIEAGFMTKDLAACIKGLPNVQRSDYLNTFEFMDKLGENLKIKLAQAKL
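IDH1-R132H (0.5 ug/mL) preincubated 30 min with compound, then NADPH (0.016 mM) and alpha-KG (2 mM) added; 80 min at RT, pH 7.5. Remaining NADPH coupled via diaphorase/resazurin to fluorescence (540/590 nm); concentration-response curves normalized to no-enzyme control.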
TrxR1 inh-1 = qHTS Assay for Inhibitors of Mammalian Selenoprotein Thioredoxin Reductase 1 (TrxR1): qHTS. Thioredoxin reductase 1, cytoplasmic (Rattus norvegicus), O89049. recombinant rTrxR1, NADPH fluorescence consumption, selenite substrate. Potency, µM (doses to about 114 µM), for the others: at the highest dose activity change, negative = inhibition, usual class: inhibitors. 1% of 390,000 active; note: potency is the fitted concentration of half-maximal effect; % is set by controls: 0 for no effect and ±100 for the full control effect; nearly all actives have a fitted effect of over 65% in size
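Rat TrxR1 (90 nM in the dispensed reagent) was pre-reduced with 400 uM NADPH for 5 min at room temperature, then incubated with compound for 15 min. After 400 uM selenite was added, NADPH fluorescence (Ex 340/Em 450 nm) was followed for 8 min.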
Sfp inh = qHTS Assay for Inhibitors of Bacillus subtilis Sfp phosphopantetheinyl transferase (PPTase); 4'-phosphopantetheinyl transferase ffp (Bacillus subtilis), Q9F4F7; 3.5% of 310,000 active; Potency, µM, for inactives: largest response in the series, negative = inhibition, most hits filed as inhibitors; Biochemical Sfp PPTase activity, qHTS; AID 1490, 2009;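 note: the enzyme is Sfp with the accession as filed and its product quenches rhodamine fluorescence; potency is the fitted concentration of half-maximal effect; 0% = enzyme reaction without inhibitor and -100% = no enzyme wells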
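Step 1, compound plus 15 nM Sfp-PPTase, 15 min, room temperature. Step 2, add rhodamine-CoA (5 uM) and BHQ-2-YbbR (12.5 uM). Step 3, read 525/598 nm fluorescence at 0 and 30 min.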
VDR inh = Inhibitors of the vitamin D receptor (VDR): qHTS | Vitamin D3 receptor (Homo sapiens), P11473 | VDR-SRC2-3 peptide fluorescence polarization, 2 h | Potency, µM, without a hit: max response, negative = inhibition, hits mostly inhibitors | 0.93% of 400,000 active | AID 504847, 2011; note: potency is the fitted concentration of half-maximal effect; % is set by controls: 0 for no effect and ±100 for the full control effect
Target sequence (P11473 whole entry, looked up): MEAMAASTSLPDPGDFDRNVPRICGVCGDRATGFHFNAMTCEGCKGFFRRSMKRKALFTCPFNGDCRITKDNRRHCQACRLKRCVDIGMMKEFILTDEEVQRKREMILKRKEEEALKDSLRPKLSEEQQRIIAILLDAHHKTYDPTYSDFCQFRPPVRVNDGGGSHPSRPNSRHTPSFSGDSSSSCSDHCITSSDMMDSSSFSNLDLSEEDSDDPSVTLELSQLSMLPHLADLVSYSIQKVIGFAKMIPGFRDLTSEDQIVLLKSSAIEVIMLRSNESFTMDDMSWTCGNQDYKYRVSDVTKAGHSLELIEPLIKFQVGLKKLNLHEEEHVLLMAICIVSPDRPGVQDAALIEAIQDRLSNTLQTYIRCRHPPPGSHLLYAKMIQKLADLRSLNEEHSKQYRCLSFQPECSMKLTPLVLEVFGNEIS
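VDR–SRC2-3 interaction, FP format. Cmpds 23 nl via pintool, brief spin, 2 h ambient incubation.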
TrxR1 substrate = qHTS Assay for Substrates of Mammalian Selenoprotein Thioredoxin Reductase 1 (TrxR1): qHTS; Thioredoxin reductase 1, cytoplasmic (Rattus norvegicus), O89049; purified TrxR1 substrate turnover, NADPH consumption readout; Potency, µM (doses to about 114 µM), without a hit: at the highest dose activity change, negative = substrate turnover; 0.01% of 390,000 active; note: potency is the fitted concentration of half-maximal effect; % is set by controls: 0 for no effect and ±100 for the full control effect; nearly all actives have a fitted effect of over 50% in size
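Rat TrxR1, dispensed at 90 nM, was prereduced with 400 uM NADPH (final) for 5 min at ~22 deg C, then incubated with compound 15 min before 400 uM selenite. A first-read NADPH fluorescence drop versus no-compound background flagged substrates.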
VDR inh confirm = qHTS for Inhibitors of the vitamin D receptor (VDR): Hit Validation in Primary Screen; 89% of 840 active; shares compounds with VDR inh; VDR-coactivator inhibition assay, qHTS confirmation; Potency, µM, usual class: inhibitors; note: potency is the fitted concentration of half-maximal effect
VDR FP = qHTS for Inhibitors of the vitamin D receptor (VDR): Hit Validation using a Fluorescein Assay; AID 602200, 2012; 48% of 840 active; shares compounds with VDR inh; Potency, µM (highest dose often 57.1 µM), inactives show at the top dose activity change, negative = inhibition, usual class: inhibitors; VDR-coactivator binding, fluorescein fluorescence polarization; note: potency is the fitted concentration of half-maximal effect
VDR bla reporter = qHTS for Inhibitors of the vitamin D receptor (VDR): Hit Validation using a Beta-Lactamase Assay | shares compounds with VDR inh | VDR beta-lactamase reporter cells, FRET ratio; cells co-treated with VDR agonist LG190178 | Potency, µM (top dose mostly 46.1 µM), for the others: at the highest dose activity change, negative = inhibition, usual class: inhibitors | 23% of 840 active | AID 602202, 2012; note: potency is the fitted concentration of half-maximal effect; % is set by controls: 0 for no effect and ±100 for the full control effect
VDR viability = qHTS for Inhibitors of the vitamin D receptor (VDR): Hit Validation using a Cytotoxicity Assay; AID 602204, 2012; 18% of 840 active; shares compounds with VDR inh; Potency, µM (series often up to 48.3 µM), without a hit: at the top dose activity change, negative = cytotoxicity, usual class: cytotoxic; cytotoxicity counter-screen, cell viability, qHTS;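 note: potency is the fitted concentration of half-maximal effect; plate controls were DMSO for no effect and high-concentration cycloheximide for full effect; nearly all actives have a fitted effect of over 75% in size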
GR counterassay = qHTS Assay for Inhibitors of Mammalian Selenoprotein Thioredoxin Reductase 1 (TrxR1): Counterassay in Glutathione Reductase (GR) | shares compounds with TrxR1 inh-1 | purified GR, DTNB reduction absorbance 405 nm kinetic | activity change, negative = inhibition, % at 57.1 µM | 55 tested, under 10 active
TrxR1 inh-2 = qHTS Assay for Inhibitors of Mammalian Selenoprotein Thioredoxin Reductase 1 (TrxR1): Hit Validation in Primary Screen; shares compounds with TrxR1 inh-1; recombinant TrxR1, NADPH fluorescence consumption, selenite substrate; Potency, µM, actives largely listed as inhibitors; 50% of 55 active; AID 652023, 2013
TrxR1 insulin = qHTS Assay for Inhibitors of Mammalian Selenoprotein Thioredoxin Reductase 1 (TrxR1): Insulin MOA Assay | shares compounds with TrxR1 inh-1 | TrxR1 Trx-coupled insulin reduction, NADPH absorbance 340 nm | Potency, µM | 20% of 55 active | AID 652037, 2013;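 active = compounds with a measured potency under 100 micromolar; inconclusive = filed, but no rule given; inactive = potency at or above that, or unmeasurable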
TrxR1 inh-3 = qHTS Assay for Inhibitors of Mammalian Selenoprotein Thioredoxin Reductase 1 (TrxR1): DTNB Assay; purified TrxR1, DTNB reduction, A412; shares compounds with TrxR1 inh-1; 90% of 55 active; AID 652256, 2013; Potency, µM;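 active = a half-inhibiting concentration could be measured and was below 100 µM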
IDH1 autofl = qHTS for Inhibitors of mutant isocitrate dehydrogenase 1 (IDH1): Cherrypicks Autofluorescence Interference; shares compounds with mIDH1 inhibitor; Resorufin detection reagent fluorescence interference, cell-free; inhibition of signal, % at 51.2 µM; 750 tested, under 10 active; AID 623980, 2012;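 note: 0% = wells with normal resorufin and full inhibition = wells lacking resorufin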
IDH1 WT = qHTS for Inhibitors of mutant isocitrate dehydrogenase 1 (IDH1): Cherrypicks in WT IDH1. shares compounds with mIDH1 inhibitor. WT IDH1 enzyme, NADPH diaphorase/resazurin fluorescence. Potency, µM (titrated, usually from 115 µM), inactives show at the top dose activity change, negative = inhibition, usual class: inhibitors. 9% of 750 active. AID 623995, 2012;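 note: potency is the fitted concentration of half-maximal effect; 0% = full WT IDH1 enzyme control and full inhibition = no enzyme wells; nearly all actives have a fitted effect of over 55% in size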
Target sequence (O75874 whole entry, looked up): as the sequence (O75874 whole entry R132H, stated change not applied) above, with H132R counted along it
mIDH1 confirm = qHTS for Inhibitors of mutant isocitrate dehydrogenase 1 (IDH1): Confirmation of Cherrypicks; shares compounds with mIDH1 inhibitor; IDH1 R132H enzyme, NADPH diaphorase/resazurin fluorescence; Potency, µM (series often up to 76.6 µM), for the others: top-dose activity change, negative = inhibition, actives largely listed as inhibitors; 83% of 750 active; note: potency is the fitted concentration of half-maximal effect; nearly all actives have a fitted effect of over 50% in size
TbPYK inh = qHTS of Trypanosoma Brucei Inhibitors: Confirmatory Assay for Cherry-picked Compounds. shares compounds with PLK1 PBD inh. Potency, µM (highest dose often 76.9 µM), for the others: at the highest dose activity change, negative = inhibition, hits mostly inhibitors. 67% of 890 active. recombinant TbPYK, Kinase-Glo ATP luminescence; note: potency is the fitted concentration of half-maximal effect; % is set by controls: 0 for no effect and ±100 for the full control effect; nearly all actives have a fitted effect of over 70% in size
TbPYK orthogonal = qHTS of Trypanosoma Brucei Inhibitors: Orthogonal Assay for Cherry-picked Compounds | shares compounds with PLK1 PBD inh | recombinant TbPYK, ADP-Glo luminescence, 60 min | Potency, µM (top dose mostly 76.9 µM), without a hit: at the top dose activity change, negative = inhibition, most hits filed as inhibitors | 62% of 890 active | AID 720584, 2013; note: potency is the fitted concentration of half-maximal effect; % is set by controls: 0 for no effect and ±100 for the full control effect; nearly all actives have a fitted effect of over 75% in size
The depositor's hits bear a star; ? = inconclusive; nt = no result shown; ! = a repeat was not active; [ ] = another dose, or the depositor's remark. Unless noted, calls come from the whole dose curve; as a rule, active = well fitted curve in the direction sought with a large enough effect; inconclusive = small, poorly fitted or top-dose-only effect, or another doubt; inactive = no such curve, though single readings can be large; an effect the other way counts as inactive or inconclusive.

SMILES | PLK1 PBD inh | mIDH1 inhibitor | TrxR1 inh-1 | Sfp inh | VDR inh | TrxR1 substrate | VDR inh confirm | VDR FP | VDR bla reporter | VDR viability | TbPYK inh | TbPYK orthogonal | others
O=C(O)/C=C/C(=O)c1ccc2c(c1)CCc1ccccc1-2 | 6µM* | -25% | ? | nt | 3.5µM* | 4%[57.1 µM] | 3.8* | ? | ? | ? | 13µM* | 16µM*
CC1=C[C@@H]2c3cccc4[nH]cc(c34)C[C@H]2N(C)C1 | ? | 3% | 2.5µM* | -4% | 50µM*! | 27% | nt | nt | nt | nt | nt | nt | GR counterassay=-4;TrxR1 inh-2=?;TrxR1 insulin=49µM*;TrxR1 inh-3=2.2µM*
CN1C(=O)C(=Cc2ccccc2OS(=O)(=O)c2ccccc2)C(=O)N(C)C1=O | 5.3µM* | 18% | 28µM* | 35µM* | 25µM* | -2% | 27* | 11µM* | 20% | -13% | 20µM* | ?
O=c1[nH]cc(F)c(=O)[nH]1 | -6% | -1% | 20%[57.1 µM] | 4% | -3% | 8%[57.1 µM] | nt | nt | nt | nt | nt | nt
COc1ccc(CC2c3cc(OC)c(OC)cc3CCN2C)cc1O (stereo not given) | -1% | -8% | 15% | 6% | -19% | 4% | nt | nt | nt | nt | nt | nt
Cc1ccc(-n2nc3c(=O)n(CC(=O)NCC(C)c4ccccc4)nc(C)c3c2C)cc1 (stereo not given) | nt | ? | 9% | nt | 1% | 0% | nt | nt | nt | nt | nt | nt | IDH1 autofl=2;IDH1 WT=-11%;mIDH1 confirm=-1%
CN1[C@@H]2CC[C@H]1CC(OC(c1ccc(F)cc1)c1ccc(F)cc1)C2 (stereo not given in full) | nt | nt | nt | 1% | -17% | nt | nt | nt | nt | nt | nt | nt
O=C(COC(=O)c1ccc(O)cc1)Nc1ccc(Cl)cc1C(=O)c1ccccc1 | -10% | 58µM* | 21%[57.1 µM] | -8% | -13% | 5%[57.1 µM] | nt | nt | nt | nt | nt | nt | IDH1 autofl=-1;IDH1 WT=7%;mIDH1 confirm=35µM*
COc1ccc(N2C(=O)/C(=C/C=C/c3ccccc3[N+](=O)[O-])C(=O)NC2=S)cc1 | 1.3µM* | -9% | ? | 35µM* | 22µM* | 5%[57.1 µM] | 3.4* | ? | ? | -21% | 11µM* | 25µM*
COc1cc(/C=C/c2nc3ccccc3c(=O)n2-c2ccc(Br)c(C)c2)ccc1O | nt | 0% | 14%[57.1 µM] | nt | -1% | 3%[57.1 µM] | nt | nt | nt | nt | nt | nt
